Test results from ChEMBL document CHEMBL1157539, “Thousands of chemical starting points for antimalarial lead identification” (Nature, 2010).

test system: Plasmodium falciparum; test: GSK_TCMDC: Inhibition of Plasmodium falciparum Dd2 in whole red blood cells, using parasite LDH activity as an index of growth. Test compounds present at 2uM; type: functional

SMILES	Inhibition
CN1CCN(c2ccnc3cc4c(cc23)N(Cc2ccccc2)CC4)CC1	27%
CCOC(=O)C1=C(C)NC2=C(C(=O)CC(C)(C)C2)C1c1ccc(Cl)cc1 (stereo not given)	84%
O=C(Nc1ccc(Cl)cc1)Nc1cccc(-c2ccc(-c3nc4cc(F)ccc4[nH]3)cc2)c1	99%
CSC1=NC(=Nc2c(C)cccc2C)C2(CCC(C(C)(C)C)CC2)N1c1ccc(O)cc1.I (stereo not given)	93%
FC(F)(F)c1cccnc1N1CCC(Nc2nc3cc(Cl)ccc3[nH]2)CC1	39%
CCOCc1cnc(C)nc1CNC(=O)c1c(C)[nH]c2ccc(C)cc12	65%
O=C(NC1CCCCC1)c1ccc(O)c(-c2cccc(C(F)(F)F)c2)c1	87%
C[C@@H](Oc1cc(-n2cnc3ccc(NC(=O)NC(C)(C)C)cc32)sc1C(N)=O)c1ccccc1Cl	97%
O=C(NCCCN1CCCC1=O)NCc1ccccc1	4%
CNC(=O)C(NC(=O)c1ccccc1C(=O)OC)c1ccccc1 (stereo not given)	2%
COc1ccc(CNCc2ccc(F)cc2)cc1-c1ccc(OC)c(S(=O)(=O)NCCN2CCCC2)c1.O=C(O)C(F)(F)F	88%
CCOC(=O)c1[nH]c2ccc(F)cc2c1NC(=O)CN1CCN(c2cccc(C(F)(F)F)c2)CC1	90%
Cc1cc(-c2cnc(N)c(-c3ccc(N4CCN(C)CC4)nc3)c2)cc(C)c1O	33%
Cc1ccc(NC(=O)NC2CCN(CCCCCNC(=O)/C=C/c3ccc(Cl)c(Cl)c3)CC2)cc1C	25%
Cn1nc(-c2ccc(CN[C@@H]3CCc4ccc(O)cc43)cc2)c2cnc(NCCCN3CCCC3)nc21	61%
COc1ccc2[nH]ccc(=NN=CC=Cc3ccccc3)c2c1	99%
O=C(/C=C/c1ccc(Cl)c(Cl)c1)NCCCCCN1CCC(NC(=S)Nc2ccc(Cl)cc2)CC1	41%
CC(C)CNCc1ccc(-c2cccc(-c3nc4ccccc4[nH]3)c2)cc1.O=C(O)C(F)(F)F	98%
CCN(CC)CCCC(C)Nc1ccnc2ccc(-c3ccccc3)cc12 (stereo not given)	21%
CCN(CC)CC(O)c1cc(-c2ccc(C)cc2)nc2c(C)cc(C)cc12.Cl (stereo not given)	99%

SMILES	Inhibition
COCC(C)n1c(SCC(=O)Nc2cc(C(F)(F)F)ccc2Cl)nc2ccccc2c1=O (stereo not given)	96%
C=CCc1cc(Cc2cnc(N)nc2N)cc(CCC)c1O	2%
O=C1Nc2cccc3c2C1(CCCCN1CCC(c2cc4ccncc4[nH]2)CC1)CCC3 (stereo not given)	0%
Br.CN(C)CCCOc1ccc(-c2csc(NC(=N)NCc3ccccc3)n2)cc1	97%
CCc1cc(OC)c(C(=O)NC2CCN(C[C@H](O)c3ccnc4ccc(OC)cc34)CC2)cc1Br	56%
Cc1ccc(C(=O)NC2CC2)cc1-c1ccc2c(cnn2S(=O)(=O)c2ccc(F)cc2)c1	69%
COc1cc2c(cc1COc1ccccc1)CCN1Cc3cc(OC)c(OC)cc3CC21 (stereo not given)	84%
CC(C)NCc1cccc(-c2cccc(-c3nc4cc(F)ccc4[nH]3)c2)c1.O=C(O)C(F)(F)F	85%
Cl.Clc1ccc2c(NCCNc3ccnc4cc(Cl)ccc34)ccnc2c1	96%
O=C(CCc1cccnc1)Nc1cccc(-c2ccc(-c3nc4cc(C(F)(F)F)ccc4[nH]3)cc2)c1	0%
COc1ccc(CN(C)CCOc2ccc(NC(=O)c3cccc4c(=O)c5cc(SC)ccc5[nH]c34)cc2)cc1OC	98%
O=C(NCc1cccc2ccccc12)C(c1cc2ccccc2o1)N1CCN(C(c2ccccc2)c2ccccc2)CC1 (stereo not given)	90%
CC(C)N1CCC(N(Cc2ccc(-c3ccc(C(F)(F)F)cc3)cc2)C(=O)CCCn2c(CCc3cccc(F)c3F)nc(=O)c3ccccc32)CC1.O=C(O)C(O)C(O)C(=O)O	60%
CC(=O)Nc1ncc(C(=O)Nc2cccc(-c3ccc(-c4nc5ccccc5[nH]4)cc3)c2)s1	66%
Oc1ccc(Cl)c2c1C(c1ccccc1)=NCC2	43%
COc1ccc(-c2cc(C(=O)N[C@@H](CC3CCCCC3)C(=O)NCCN3CCCCC3)ccc2O)cc1	72%
CNC(=O)COC(=O)c1c2c(nc3ccccc13)C(=Cc1ccc3c(c1)OCO3)CCC2	36%
O=C(Nc1ccc(-c2nc3ccccc3[nH]2)cc1)c1ccc(-c2cccc([N+](=O)[O-])c2)o1	97%
Cc1cc2c(cc1Cl)N(C(=O)Nc1cc(F)cc(-c3cncnc3)c1)CC2	59%
CN(CCN)Cc1cccc(-c2ccc(-c3nc4cc(C(F)(F)F)ccc4[nH]3)s2)c1.O=C(O)C(F)(F)F	92%

test system: HepG2; test: GSK_TCMDC: Percent inhibition of human HepG2 cell line. Test compounds present at 10uM.; type: functional

SMILES	Inhibition
CN1CCN(c2ccnc3cc4c(cc23)N(Cc2ccccc2)CC4)CC1	0%
CCOC(=O)C1=C(C)NC2=C(C(=O)CC(C)(C)C2)C1c1ccc(Cl)cc1 (stereo not given)	4%
O=C(Nc1ccc(Cl)cc1)Nc1cccc(-c2ccc(-c3nc4cc(F)ccc4[nH]3)cc2)c1	73%
CSC1=NC(=Nc2c(C)cccc2C)C2(CCC(C(C)(C)C)CC2)N1c1ccc(O)cc1.I (stereo not given)	5%
FC(F)(F)c1cccnc1N1CCC(Nc2nc3cc(Cl)ccc3[nH]2)CC1	32%
CCOCc1cnc(C)nc1CNC(=O)c1c(C)[nH]c2ccc(C)cc12	8%
O=C(NC1CCCCC1)c1ccc(O)c(-c2cccc(C(F)(F)F)c2)c1	8%
C[C@@H](Oc1cc(-n2cnc3ccc(NC(=O)NC(C)(C)C)cc32)sc1C(N)=O)c1ccccc1Cl	28%
O=C(NCCCN1CCCC1=O)NCc1ccccc1	8%
CNC(=O)C(NC(=O)c1ccccc1C(=O)OC)c1ccccc1 (stereo not given)	4%
COc1ccc(CNCc2ccc(F)cc2)cc1-c1ccc(OC)c(S(=O)(=O)NCCN2CCCC2)c1.O=C(O)C(F)(F)F	24%
CCOC(=O)c1[nH]c2ccc(F)cc2c1NC(=O)CN1CCN(c2cccc(C(F)(F)F)c2)CC1	12%
Cc1cc(-c2cnc(N)c(-c3ccc(N4CCN(C)CC4)nc3)c2)cc(C)c1O	0%
Cc1ccc(NC(=O)NC2CCN(CCCCCNC(=O)/C=C/c3ccc(Cl)c(Cl)c3)CC2)cc1C	36%
Cn1nc(-c2ccc(CN[C@@H]3CCc4ccc(O)cc43)cc2)c2cnc(NCCCN3CCCC3)nc21	8%
COc1ccc2[nH]ccc(=NN=CC=Cc3ccccc3)c2c1	11%
O=C(/C=C/c1ccc(Cl)c(Cl)c1)NCCCCCN1CCC(NC(=S)Nc2ccc(Cl)cc2)CC1	62%
CC(C)CNCc1ccc(-c2cccc(-c3nc4ccccc4[nH]3)c2)cc1.O=C(O)C(F)(F)F	53%
CCN(CC)CCCC(C)Nc1ccnc2ccc(-c3ccccc3)cc12 (stereo not given)	0%
CCN(CC)CC(O)c1cc(-c2ccc(C)cc2)nc2c(C)cc(C)cc12.Cl (stereo not given)	3%

SMILES	Inhibition
COCC(C)n1c(SCC(=O)Nc2cc(C(F)(F)F)ccc2Cl)nc2ccccc2c1=O (stereo not given)	3%
C=CCc1cc(Cc2cnc(N)nc2N)cc(CCC)c1O	54%
O=C1Nc2cccc3c2C1(CCCCN1CCC(c2cc4ccncc4[nH]2)CC1)CCC3 (stereo not given)	0%
Br.CN(C)CCCOc1ccc(-c2csc(NC(=N)NCc3ccccc3)n2)cc1	57%
CCc1cc(OC)c(C(=O)NC2CCN(C[C@H](O)c3ccnc4ccc(OC)cc34)CC2)cc1Br	6%
Cc1ccc(C(=O)NC2CC2)cc1-c1ccc2c(cnn2S(=O)(=O)c2ccc(F)cc2)c1	7%
COc1cc2c(cc1COc1ccccc1)CCN1Cc3cc(OC)c(OC)cc3CC21 (stereo not given)	0%
CC(C)NCc1cccc(-c2cccc(-c3nc4cc(F)ccc4[nH]3)c2)c1.O=C(O)C(F)(F)F	20%
Cl.Clc1ccc2c(NCCNc3ccnc4cc(Cl)ccc34)ccnc2c1	6%
O=C(CCc1cccnc1)Nc1cccc(-c2ccc(-c3nc4cc(C(F)(F)F)ccc4[nH]3)cc2)c1	38%
COc1ccc(CN(C)CCOc2ccc(NC(=O)c3cccc4c(=O)c5cc(SC)ccc5[nH]c34)cc2)cc1OC	67%
O=C(NCc1cccc2ccccc12)C(c1cc2ccccc2o1)N1CCN(C(c2ccccc2)c2ccccc2)CC1 (stereo not given)	0%
CC(C)N1CCC(N(Cc2ccc(-c3ccc(C(F)(F)F)cc3)cc2)C(=O)CCCn2c(CCc3cccc(F)c3F)nc(=O)c3ccccc32)CC1.O=C(O)C(O)C(O)C(=O)O	45%
CC(=O)Nc1ncc(C(=O)Nc2cccc(-c3ccc(-c4nc5ccccc5[nH]4)cc3)c2)s1	12%
Oc1ccc(Cl)c2c1C(c1ccccc1)=NCC2	0%
COc1ccc(-c2cc(C(=O)N[C@@H](CC3CCCCC3)C(=O)NCCN3CCCCC3)ccc2O)cc1	3%
CNC(=O)COC(=O)c1c2c(nc3ccccc13)C(=Cc1ccc3c(c1)OCO3)CCC2	7%
O=C(Nc1ccc(-c2nc3ccccc3[nH]2)cc1)c1ccc(-c2cccc([N+](=O)[O-])c2)o1	47%
Cc1cc2c(cc1Cl)N(C(=O)Nc1cc(F)cc(-c3cncnc3)c1)CC2	0%
CN(CCN)Cc1cccc(-c2ccc(-c3nc4cc(C(F)(F)F)ccc4[nH]3)s2)c1.O=C(O)C(F)(F)F	27%
